Where “and” joins values, the source holds several entries; their conditions need not be identical. Identical values can stand only once. Results filed as inconclusive are left out. Entries that show only a call come without a potency. Calls of active or inactive are those of the source. Unless noted, calls come from the whole dose curve.
Assays:
[1] = target: Peroxisome proliferator-activated receptor delta (Homo sapiens) (UniProt Q03181); test: qHTS assay for small molecule agonists of peroxisome proliferator-activated receptor delta signaling (AID 588534)
Chain of Peroxisome proliferator-activated receptor delta (Homo sapiens) (Q03181 whole entry, looked up): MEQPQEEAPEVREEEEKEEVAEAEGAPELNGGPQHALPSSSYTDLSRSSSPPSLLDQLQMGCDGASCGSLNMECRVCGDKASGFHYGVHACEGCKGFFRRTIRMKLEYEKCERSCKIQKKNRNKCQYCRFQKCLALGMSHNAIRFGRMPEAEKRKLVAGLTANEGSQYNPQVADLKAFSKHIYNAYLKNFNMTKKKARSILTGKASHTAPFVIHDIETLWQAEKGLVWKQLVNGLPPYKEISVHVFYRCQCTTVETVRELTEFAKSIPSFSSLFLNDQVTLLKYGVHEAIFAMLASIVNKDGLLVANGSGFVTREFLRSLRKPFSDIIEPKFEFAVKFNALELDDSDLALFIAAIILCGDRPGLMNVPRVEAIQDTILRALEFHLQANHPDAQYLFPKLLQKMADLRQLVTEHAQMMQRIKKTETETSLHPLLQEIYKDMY
In short: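 EC50 and efficacy values derive from Hill fits of a concentration series in a beta-lactamase reporter cell assay. Exposure is 18 hrs at 37 C, with CCF4 fluorescence as the readout.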

[2] = qHTS assay for small molecule antagonists of peroxisome proliferator-activated receptor delta signaling (AID 588535; active = well fitted inhibition curve with a large enough effect in the signal ratio, with a control signal flat, not every such curve was filed as active; the % refers to the signal ratio; note: potency is the fitted concentration of half-maximal effect;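 for max response: cells co-treated with a PPAR-delta agonist as stimulator during compound exposure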); settings: HEK293T PPARd-UAS-bla, beta-lactamase FRET ratio, 18 h; 460 nm channel
In short: (§1)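 Compounds tested in titration on PPAR-delta-UAS-bla HEK293T cells grown in charcoal/dextran-stripped serum (2%); beta-lactamase activity read via CCF4 emission at 460 and 530 nm.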

[3] = target: Peroxisome proliferator-activated receptor delta (Homo sapiens) (UniProt Q03181); test: as above
In short: as §1

[4] = target: Peroxisome proliferator-activated receptor gamma (Homo sapiens) (UniProt P37231); test: qHTS assay for small molecule agonists of peroxisome proliferator-activated receptor gamma signaling (AID 588536; active = well fitted curve in the direction sought with a large enough effect in the signal ratio, with a control signal flat, not every such curve was filed as active; the % refers to the signal ratio)
Chain of Peroxisome proliferator-activated receptor gamma (Homo sapiens) (P37231 whole entry, looked up): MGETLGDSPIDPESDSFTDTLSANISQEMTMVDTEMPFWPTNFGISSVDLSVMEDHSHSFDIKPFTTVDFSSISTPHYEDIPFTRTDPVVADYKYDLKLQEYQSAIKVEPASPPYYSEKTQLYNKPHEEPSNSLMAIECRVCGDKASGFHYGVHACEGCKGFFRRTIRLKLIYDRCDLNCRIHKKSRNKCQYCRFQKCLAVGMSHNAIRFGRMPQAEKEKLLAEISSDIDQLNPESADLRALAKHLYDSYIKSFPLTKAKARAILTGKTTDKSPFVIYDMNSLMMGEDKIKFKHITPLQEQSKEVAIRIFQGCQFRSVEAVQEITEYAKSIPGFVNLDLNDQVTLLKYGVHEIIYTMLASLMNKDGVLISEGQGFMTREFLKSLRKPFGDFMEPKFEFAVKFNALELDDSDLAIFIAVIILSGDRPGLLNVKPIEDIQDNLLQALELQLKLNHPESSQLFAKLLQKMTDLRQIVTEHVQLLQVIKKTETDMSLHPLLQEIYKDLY
In short: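 This is an agonist-mode beta-lactamase reporter assay in HEK293 PPAR-gamma-UAS-bla cells with 1% charcoal/dextran FBS. Compound titrations ran 16 h at 37 C before CCF4 detection. EC50 and efficacy are Hill fits scaled to 2 uM rosiglitazone (100%) and DMSO basal.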

[5] = target: Peroxisome proliferator-activated receptor gamma (Homo sapiens) (UniProt P37231); test: qHTS assay for small molecule antagonists of peroxisome proliferator-activated receptor gamma signaling (AID 588537; active = well fitted inhibition curve with a large enough effect in the signal ratio, with a control signal flat, not every such curve was filed as active; the % refers to the signal ratio;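 note: reporter cells co-stimulated with 50 nM rosiglitazone agonist during compound treatment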)
In short: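 HEK293 cells, PPAR-gamma-UAS-bla, 3000/well. Pre-incubation 6-6.5 h, 37 C. Compound titration with rosiglitazone 50 nM final, 16 h. CCF4 dye, 2 h RT, dual-emission fluorescence.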

[6] = target: Vitamin D3 receptor (Homo sapiens) (UniProt P11473); test: qHTS assay for small molecule antagonists of vitamin D receptor signaling (AID 588541); note: potency is the fitted concentration of half-maximal effect
Chain of Vitamin D3 receptor (Homo sapiens) (P11473 whole entry, looked up): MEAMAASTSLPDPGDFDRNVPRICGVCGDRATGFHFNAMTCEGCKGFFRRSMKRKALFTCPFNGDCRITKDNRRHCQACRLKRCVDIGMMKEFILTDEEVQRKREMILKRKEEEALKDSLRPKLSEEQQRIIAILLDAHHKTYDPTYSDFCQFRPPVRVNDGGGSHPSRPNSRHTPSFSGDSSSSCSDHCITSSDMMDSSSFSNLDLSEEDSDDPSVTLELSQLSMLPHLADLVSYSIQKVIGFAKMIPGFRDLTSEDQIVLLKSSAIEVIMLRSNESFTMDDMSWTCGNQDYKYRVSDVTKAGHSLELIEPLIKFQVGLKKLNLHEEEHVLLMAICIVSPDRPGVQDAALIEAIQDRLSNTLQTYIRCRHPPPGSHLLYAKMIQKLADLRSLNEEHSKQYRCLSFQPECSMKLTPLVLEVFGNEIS
In short: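 VDR-UAS-bla HEK293T cells (2000/well, 2% charcoal-stripped FBS) were treated with titrated compounds plus 1-alpha,25-dihydroxyvitamin D3 (50 nM or 3 nM final) for 16 h at 37 C. CCF4 beta-lactamase fluorescence was read; Hill fits gave IC50.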

[7] = qHTS assay for small molecule agonists of retinoid X receptor alpha signaling (AID 588544); settings: HEK293T RXRa-UAS-bla, beta-lactamase reporter, 18 h; 530 nm emission
[8] = target: Retinoic acid receptor RXR-alpha (Homo sapiens) (UniProt P19793); test: as above
Chain of Retinoic acid receptor RXR-alpha (Homo sapiens) (P19793 whole entry, looked up): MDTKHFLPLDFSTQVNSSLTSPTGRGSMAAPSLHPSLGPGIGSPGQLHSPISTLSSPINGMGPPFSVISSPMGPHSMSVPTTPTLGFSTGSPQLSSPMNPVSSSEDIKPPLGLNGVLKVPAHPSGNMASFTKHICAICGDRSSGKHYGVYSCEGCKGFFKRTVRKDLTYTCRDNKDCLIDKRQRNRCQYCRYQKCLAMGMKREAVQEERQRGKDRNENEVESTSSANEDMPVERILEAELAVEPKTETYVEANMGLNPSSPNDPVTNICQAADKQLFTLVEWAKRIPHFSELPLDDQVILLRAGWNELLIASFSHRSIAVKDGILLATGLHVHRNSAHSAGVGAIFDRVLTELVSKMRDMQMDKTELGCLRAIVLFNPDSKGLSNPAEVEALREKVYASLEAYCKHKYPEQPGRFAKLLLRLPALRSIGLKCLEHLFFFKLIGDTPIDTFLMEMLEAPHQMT

[9] = qHTS assay for small molecule antagonists of retinoid X receptor alpha signaling (AID 588546; active = well fitted inhibition curve with a large enough effect in the signal ratio, with a control signal flat, not every such curve was filed as active; the % refers to the signal ratio;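 note: cells stimulated with 9-cis-retinoic acid as agonist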); settings: HEK293T RXRa-UAS-bla, beta-lactamase ratio, antagonist mode; measured here: W530 green channel, cytotoxicity proxy
In short: (§2)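 Beta-lactamase reporter inhibition, read as CCF4 fluorescence ratio (ex 405, em 460/530 nm) after 2 h at RT. HEK293T UAS-bla cells, 2500/well, were stimulated with 9-cis-RA at 500 or 100 nM final alongside test compound for 18 h at 37 C.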

[10] = target: Retinoic acid receptor RXR-alpha (Homo sapiens) (UniProt P19793); test: as above; settings: HEK293T RXRa-UAS-bla, beta-lactamase ratio, antagonist mode
In short: as §2

[11] = target: Thyroid hormone receptor beta (Homo sapiens) (UniProt P10828); test: qHTS assay for small molecule antagonists of thyroid hormone receptor beta signaling (AID 588547; active = well fitted inhibition curve with a large enough effect in the signal ratio, with a control signal flat, not every such curve was filed as active; the % refers to the signal ratio;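 note: cells stimulated with 0.4 nM T3 agonist during compound exposure; series mostly up to about 77 µM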); settings: TR-UAS-bla HEK293, beta-lactamase ratio, antagonist mode, 18 h
Chain of Thyroid hormone receptor beta (Homo sapiens) (P10828 whole entry, looked up): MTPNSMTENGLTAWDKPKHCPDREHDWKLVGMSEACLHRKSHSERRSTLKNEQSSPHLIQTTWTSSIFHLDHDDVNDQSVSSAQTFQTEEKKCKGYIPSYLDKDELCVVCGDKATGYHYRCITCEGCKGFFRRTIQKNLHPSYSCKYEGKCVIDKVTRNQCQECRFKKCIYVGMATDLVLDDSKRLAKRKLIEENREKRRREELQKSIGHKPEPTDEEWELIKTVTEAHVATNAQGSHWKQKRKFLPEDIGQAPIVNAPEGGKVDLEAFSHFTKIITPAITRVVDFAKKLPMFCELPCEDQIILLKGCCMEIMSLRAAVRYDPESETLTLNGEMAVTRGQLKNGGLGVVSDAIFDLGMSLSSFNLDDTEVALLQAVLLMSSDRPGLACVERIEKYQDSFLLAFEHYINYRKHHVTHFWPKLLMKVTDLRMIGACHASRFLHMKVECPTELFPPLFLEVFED
In short: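 TR-UAS-bla GripTite HEK293 cells in 2% charcoal/dextran FBS medium were preincubated 4 h at 37 C, given compound (0.59 nM to 92 uM) plus 0.4 nM T3 (final) for 18 h, then CCF4 for 2 h at RT; Hill fit gave IC50.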

[12] = target: Luciferin 4-monooxygenase (Photinus pyralis) (UniProt P08659); test: Biochemical firefly luciferase enzyme assay for NPC (AID 624030; active = well fitted curve in the direction sought with a large enough effect; an effect the other way counts as inactive or inconclusive; note: nearly all actives have a fitted effect of over 70% in size; note: potency is the fitted concentration of half-maximal effect)
Chain of Luciferin 4-monooxygenase (Photinus pyralis) (P08659 whole entry, looked up): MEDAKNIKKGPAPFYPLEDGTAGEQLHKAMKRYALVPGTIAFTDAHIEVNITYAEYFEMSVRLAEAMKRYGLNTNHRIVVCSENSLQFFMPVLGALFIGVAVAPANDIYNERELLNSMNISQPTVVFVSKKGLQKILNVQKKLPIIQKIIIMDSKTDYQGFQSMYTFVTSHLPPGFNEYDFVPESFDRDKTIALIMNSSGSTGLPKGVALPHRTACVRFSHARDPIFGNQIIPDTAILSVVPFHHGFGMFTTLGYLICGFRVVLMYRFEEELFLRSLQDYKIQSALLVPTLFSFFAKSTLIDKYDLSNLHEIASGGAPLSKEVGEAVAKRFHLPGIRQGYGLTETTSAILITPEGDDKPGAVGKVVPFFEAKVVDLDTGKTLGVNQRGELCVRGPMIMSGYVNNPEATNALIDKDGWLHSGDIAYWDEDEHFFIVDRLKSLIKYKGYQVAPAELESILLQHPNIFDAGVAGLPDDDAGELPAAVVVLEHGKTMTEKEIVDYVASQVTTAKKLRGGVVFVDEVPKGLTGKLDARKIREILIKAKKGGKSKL
In short: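 Counter-screen for direct inhibition of the luciferase enzyme by approved-drug library compounds, run at 10 nM enzyme in 50 mM Tris acetate (final). Luminescence was read within 5 min of enzyme-buffer addition and normalized to PTC124 versus DMSO (0%).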

[13] = target: Glucocorticoid receptor (Homo sapiens) (UniProt P04150); test: qHTS assay for small molecule agonists of glucocorticoid receptor signaling (AID 588532; active = well fitted curve in the direction sought with a large enough effect in the signal ratio, with a control signal flat; the % refers to the signal ratio); settings: HeLa MMTV-bla, beta-lactamase ratio, agonist, 18 h; stronger effect = higher value; percent of dexamethasone control, DMSO zero
Chain of Glucocorticoid receptor (Homo sapiens) (P04150 whole entry, looked up): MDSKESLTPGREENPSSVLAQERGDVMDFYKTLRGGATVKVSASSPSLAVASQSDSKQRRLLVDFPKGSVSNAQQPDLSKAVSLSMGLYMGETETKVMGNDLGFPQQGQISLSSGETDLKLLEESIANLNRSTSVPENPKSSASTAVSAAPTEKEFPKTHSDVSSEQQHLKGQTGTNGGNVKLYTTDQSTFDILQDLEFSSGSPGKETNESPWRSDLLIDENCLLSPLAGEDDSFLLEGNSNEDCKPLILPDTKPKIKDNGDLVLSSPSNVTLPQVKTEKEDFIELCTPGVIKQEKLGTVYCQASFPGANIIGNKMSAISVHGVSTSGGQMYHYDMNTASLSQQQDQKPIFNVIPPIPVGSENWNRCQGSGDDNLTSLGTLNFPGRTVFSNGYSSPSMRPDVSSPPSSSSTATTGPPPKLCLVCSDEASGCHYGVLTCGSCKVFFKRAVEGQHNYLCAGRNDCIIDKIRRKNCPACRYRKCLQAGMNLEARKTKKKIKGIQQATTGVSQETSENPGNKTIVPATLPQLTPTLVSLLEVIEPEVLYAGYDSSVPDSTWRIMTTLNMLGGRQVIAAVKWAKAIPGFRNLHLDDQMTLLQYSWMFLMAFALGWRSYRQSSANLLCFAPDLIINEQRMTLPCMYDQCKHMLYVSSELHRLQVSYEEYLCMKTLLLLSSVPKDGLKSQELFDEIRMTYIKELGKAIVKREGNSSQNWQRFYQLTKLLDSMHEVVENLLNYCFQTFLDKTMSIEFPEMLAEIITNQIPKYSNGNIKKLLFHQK
In short: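 Titration series, up to 92 uM, applied to GRE-bla HeLa cells for 18 h at 37 C. Detection by CCF4 FRET substrate after 2 h at RT.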

[14] = target: Glucocorticoid receptor (Homo sapiens) (UniProt P04150); test: qHTS assay for small molecule antagonists of glucocorticoid receptor signaling (AID 588533; active = well fitted inhibition curve with a large enough effect in the signal ratio, with a control signal flat, not every such curve was filed as active; the % refers to the signal ratio;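 note: cells stimulated with 2 nM dexamethasone as agonist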; note: potency is the fitted concentration of half-maximal effect)
In short: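 Antagonist-mode qHTS: compound titrations added to GRE-bla HeLa cells, then dexamethasone 2 nM final; 18 h, 37 C. CCF4 FRET fluorescence normalized to dexamethasone and DMSO; IC50 from Hill fit.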

[15] = target: Voltage-gated inwardly rectifying potassium channel KCNH2 (Homo sapiens) (UniProt Q12809); test: qHTS Assay for Small Molecule Inhibitors of the Human hERG Channel Activity (AID 588834; active = well fitted curve in the direction sought with a large enough effect; an effect the other way counts as inactive or inconclusive;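 note: lower thallium flux fluorescence means stronger hERG block; nearly all actives have a fitted effect of over 50% in size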; note: potency is the fitted concentration of half-maximal effect)
Chain of Voltage-gated inwardly rectifying potassium channel KCNH2 (Homo sapiens) (Q12809 whole entry, looked up): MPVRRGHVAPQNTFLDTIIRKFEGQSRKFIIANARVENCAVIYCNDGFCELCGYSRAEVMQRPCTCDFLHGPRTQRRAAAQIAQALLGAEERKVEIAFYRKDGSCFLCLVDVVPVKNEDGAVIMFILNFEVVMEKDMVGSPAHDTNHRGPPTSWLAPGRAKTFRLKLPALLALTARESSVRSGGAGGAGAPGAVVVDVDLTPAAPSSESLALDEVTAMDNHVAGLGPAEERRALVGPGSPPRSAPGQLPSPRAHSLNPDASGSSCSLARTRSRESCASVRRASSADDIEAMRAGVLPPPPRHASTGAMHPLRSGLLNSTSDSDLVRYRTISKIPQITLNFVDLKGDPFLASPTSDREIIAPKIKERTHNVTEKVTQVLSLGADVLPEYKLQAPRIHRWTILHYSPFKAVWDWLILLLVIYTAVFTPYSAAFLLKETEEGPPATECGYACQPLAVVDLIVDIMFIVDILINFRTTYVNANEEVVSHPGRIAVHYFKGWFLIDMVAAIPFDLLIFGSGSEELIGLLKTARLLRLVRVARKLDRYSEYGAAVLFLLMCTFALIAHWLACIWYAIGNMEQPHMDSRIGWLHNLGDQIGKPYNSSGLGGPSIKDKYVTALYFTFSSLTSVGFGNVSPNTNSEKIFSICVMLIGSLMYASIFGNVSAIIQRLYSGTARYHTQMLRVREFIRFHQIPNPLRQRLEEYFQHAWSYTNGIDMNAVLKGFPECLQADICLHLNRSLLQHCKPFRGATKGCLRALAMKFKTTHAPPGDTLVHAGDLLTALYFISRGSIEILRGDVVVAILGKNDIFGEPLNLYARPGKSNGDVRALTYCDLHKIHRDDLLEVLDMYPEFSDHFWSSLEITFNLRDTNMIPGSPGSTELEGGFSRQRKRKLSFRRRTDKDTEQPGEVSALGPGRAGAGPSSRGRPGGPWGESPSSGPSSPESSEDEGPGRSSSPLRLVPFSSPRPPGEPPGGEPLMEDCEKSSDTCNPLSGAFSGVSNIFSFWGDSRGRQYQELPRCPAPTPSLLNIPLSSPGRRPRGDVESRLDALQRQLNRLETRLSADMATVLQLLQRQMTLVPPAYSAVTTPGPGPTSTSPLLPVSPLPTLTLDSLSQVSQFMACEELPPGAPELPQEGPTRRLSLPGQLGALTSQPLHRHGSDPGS
In short: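 hERG block measured as reduced thallium-dye (FluxOR) fluorescence after stimulation buffer addition, read over 2 min. Cells were hERG-BacMam-transduced U2OS exposed to compound ~10 min […]; concentration-response fitted with Hill equation for AC50.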

[16] = S16 Schwann cell viability assay (CellTiter-Glo assay) (AID 624031; active = well fitted curve in the direction sought with a large enough effect; an effect the other way counts as inactive or inconclusive; note: nearly all actives have a fitted effect of over 70% in size; note: potency is the fitted concentration of half-maximal effect)
In short: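 Following overnight culture in 10% FBS DMEM, parental S16 rat Schwann cells are dosed for 24 h at 37 °C. Viability is read as CellTiter-Glo luminescence and expressed as % activity relative to DMSO (0%) and no-cell wells.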

[17] = S16 Schwann cell PMP22 intronic element firefly luciferase assay (AID 624032; active = well fitted curve in the direction sought with a large enough effect; an effect the other way counts as inactive or inconclusive; note: nearly all actives have a fitted effect of over 30% in size; note: potency is the fitted concentration of half-maximal effect)
In short: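 Rat S16 Schwann cells stably carrying a PMP22 intronic element-driven Fluc reporter were seeded overnight, then exposed to compounds for 24 h at 37 °C. Luminescence was normalized to PTC124 (positive control) and DMSO (0% activity).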

[18] = target: Thyroid hormone receptor beta (Homo sapiens) (UniProt P10828); test: qHTS assay for small molecule agonists of thyroid hormone receptor beta signaling (AID 588545)
In short: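 Efficacy and EC50 values derive from Hill fits of qHTS titration data, normalized to 10 nM T3 and DMSO-only wells. HEK 293 reporter cells were stimulated for 18 hrs at 37 C, with beta-lactamase activity measured by CCF4 fluorescence.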

| Structure (SMILES) | outcome [1] | max response [2] | Potency [3] | outcome [4] | Potency [5] | Potency [6] | max response [7] | Potency [8] | max response [9] | max response [10] | activity change % (negative = inhibition) [11] | Potency [12] | activation [13] | Potency [14] | Potency [15] | Potency [16] | Potency [17] | outcome [18] |
| --- | --- | --- | --- | --- | --- | --- | --- | --- | --- | --- | --- | --- | --- | --- | --- | --- | --- | --- |
| Nc1c(Cl)c(Cl)c(Cl)c(Cl)c1Cl | inactive | 13.6% | inactive | inactive | inactive | inactive | -5.48% | inactive | -3.59% | -8.48% (inactive) | 17.1% (inactive) | inactive | – | – | – | – | – | – |
| C=CC(=O)NCNC(=O)C=C | inactive | -23.6% | inactive | inactive | inactive | inactive | 1.23% and 0.699% | inactive | -7% and 1.5% | 10.7% (inactive) and -13.1% (inactive) | -12.9% (inactive) and 1.41% (inactive) | inactive | 4.39% (inactive) and -21.1% (inactive) | inactive | inactive | – | – | – |
| Brc1ccccc1-c1ccccc1 | inactive | – | – | – | – | – | – | – | – | – | – | – | – | – | 28.2 µM (active) | – | – | – |
| CC(=O)[O][Hg][c]1ccccc1 | – | -98.8% | 2820 nM (active) | – | – | 1.58 µM (active) and 2.51 µM (active) | – | – | – | – | – | 2560 nM (active) | 23.7% (inactive) | 141 nM (active) | 14.1 µM (active) and 25.1 µM (active) | 907 nM (active) | 1140 nM (active) | – |
| O=C(O)COc1ccccc1 | inactive | 43.8% | inactive | inactive | – | inactive | – | – | 0.163% | -9.5% (inactive) | -9.48% (inactive) | inactive | -4.12% (inactive) | inactive | inactive | inactive | inactive | inactive |
| CCCCCCCCCCCCCCCC[N+](C)(C)C | inactive | -6.14% | inactive | – | inactive | inactive | – | – | -7.98% | -2.56% (inactive) | – | inactive | 4.02% (inactive) | inactive | inactive | – | 8090 nM (active) | – |
| O=C(Nc1ccccc1-c1ccc(Cl)cc1)c1cccnc1Cl | inactive | – | – | inactive | – | inactive | – | – | -4.9% | -14.2% (inactive) | – | inactive | -16.1% (inactive) | inactive | – | – | – | inactive |
| [Cl][In]([Cl])[Cl] | inactive | – | – | – | – | – | – | – | – | – | – | 14800 nM (active) | – | – | – | – | – | – |
| CN(C)NC(=O)CCC(=O)O | inactive | -12.7% and 32.6% | inactive | inactive | inactive | inactive | 6.92% and -25.6% | inactive | -8.59% and -3.29% | -0.551% (inactive) and 8.99% (inactive) | -3.38% (inactive) | – | – | – | inactive | – | – | inactive |
| Nc1nc2ccc([N+](=O)[O-])cc2s1 | inactive | – | – | – | – | – | – | – | – | – | – | – | – | – | – | – | – | – |
| O=C(O)C(Cl)Cl | inactive | -4.92% | inactive | inactive | inactive | – | -16% and 3.52% | inactive | -11.2% and -3.76% | 4.75% (inactive) and -13.6% (inactive) | 0.759% (inactive) and 14.6% (inactive) | inactive | -0.327% (inactive) | inactive | inactive | inactive | inactive | inactive |

Source: PubChem BioAssay (NCATS)
